Measured values as given in PubChem BioAssay (Tox21).
Records with an inconclusive call do not appear. A number with no mark means an inactive call. Calls of active or inactive are those of the source. Calls follow the shape of the dose curve; as a rule, active = well fitted inhibition curve with a large enough effect in the signal ratio in the repeat runs (not every such curve was filed as active); inconclusive = weak or mixed curves, or effect the other way; inactive = no such curve, though single readings can be large or run the other way; the % refers to the signal ratio.

Each compound was assayed against Glucocorticoid receptor (Homo sapiens) (UniProt P04150) (assay: qHTS assay to identify small molecule antagonists of the glucocorticoid receptor (GR) signaling pathway (AID 720692)). Conditions: GR-bla HeLa, beta-lactamase FRET ratio, dexamethasone-stimulated, 18 h; series mostly up to 58.5 µM; activity change, negative = inhibition: at the top concentration.
Description: U.S. Tox21 Program National Center for Advancing Translational Sciences [NCATS] NIH Chemical Genomics Center [NCGC] U.S. Environmental Protection Agency [EPA] National Institutes of Environmental Health Sciences [NIEHS] National Toxicology Program [NTP] U.S. Food and Drug Administration [FDA] Tox21 Assay Overview: The Glucocorticoid receptor (GR) is one of the members of the nuclear receptor family of ligand-dependent transcription factors. GR plays a critical role in carbohydrate, protein and lipid metabolisms and programmed cell death. CellSensor GR-bla HeLa cell line (Invitrogen) contains a beta-lactamase reporter gene under the control of the glucocorticoid response element stably integrated into HeLa cells, a cervical cancer cell line that expresses glucocorticoid receptor. The activation of the reporter gene under culture conditions can be detected by fluorescence intensity. This cell line has been used to screen the Tox21 10K compound library and to identify the compounds that inhibit the GR signaling.
Tox21 Assay Protocol Summary: The GR-bla HeLa cells were dispensed at 1500 cells/5 ul/well in 1536-well black wall/clear bottom plates using a Multidrop Combi (ThermoFisher Scientific, Waltham, MA) dispenser. After the assay plates were incubated at a 37 C/5% CO2 incubator for 4 hours, 23 nL of compounds dissolved in DMSO, positive controls or DMSO only was transferred to the assay plate by a pintool station (Kalypsys, San Diego, CA), followed by addition of 1 uL of dexamethasone (5 nM, final concentration in the well). The plates were incubated at 37 C for 18 hours. After 1 uL of LiveBLAzerTM B/G FRET substrate was added using a Flying Reagent Dispenser (Aurora Discovery, San Diego, CA), the plates were incubated at room temperature for 2 hours, and fluorescence intensity was measured by an Envision plate reader (PerkinElmer, Shelton, CT).
% is scaled to controls: 0 for no effect and ±100 for the full control effect.

Chain of Glucocorticoid receptor (Homo sapiens) (P04150 whole entry, looked up): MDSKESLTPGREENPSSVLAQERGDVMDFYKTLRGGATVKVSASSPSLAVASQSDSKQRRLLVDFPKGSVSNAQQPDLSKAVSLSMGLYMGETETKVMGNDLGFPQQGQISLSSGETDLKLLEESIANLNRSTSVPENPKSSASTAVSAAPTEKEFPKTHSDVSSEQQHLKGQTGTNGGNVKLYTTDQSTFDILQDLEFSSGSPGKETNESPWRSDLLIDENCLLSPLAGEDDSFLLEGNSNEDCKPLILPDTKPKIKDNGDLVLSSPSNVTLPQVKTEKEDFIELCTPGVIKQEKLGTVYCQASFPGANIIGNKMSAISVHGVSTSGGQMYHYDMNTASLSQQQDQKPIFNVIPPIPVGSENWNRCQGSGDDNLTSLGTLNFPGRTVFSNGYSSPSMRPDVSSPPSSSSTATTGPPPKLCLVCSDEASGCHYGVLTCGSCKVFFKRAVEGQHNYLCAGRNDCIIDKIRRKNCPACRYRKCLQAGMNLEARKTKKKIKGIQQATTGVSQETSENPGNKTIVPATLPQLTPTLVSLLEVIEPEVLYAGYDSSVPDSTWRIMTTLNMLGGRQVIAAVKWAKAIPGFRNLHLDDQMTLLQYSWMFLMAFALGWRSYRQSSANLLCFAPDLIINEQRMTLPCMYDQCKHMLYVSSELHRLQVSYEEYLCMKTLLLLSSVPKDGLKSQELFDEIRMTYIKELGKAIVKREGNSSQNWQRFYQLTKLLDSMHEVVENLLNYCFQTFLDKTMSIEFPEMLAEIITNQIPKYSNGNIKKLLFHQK

| SMILES | activity change, negative = inhibition | outcome |
| --- | --- | --- |
| CCCCOC(=O)C(C)OC(=O)CCC (stereo not given) | 0.988% |  |
| NC(Cc1c[nH]c2ccccc12)C(=O)O (stereo not given) | -28.1% |  |
| CCCCCC1CCCC(=O)O1 (stereo not given) | -3.42% |  |
| C/C=C(\C)C(=O)OCC/C=C\CC | -0.997% |  |
| CCCCCCCCCOCC1CO1 (stereo not given) | 3.62% [at 78.9 µM] |  |
| CC(C)(c1ccc(Oc2ccc3c(c2)C(=O)OC3=O)cc1)c1ccc(Oc2ccc3c(c2)C(=O)OC3=O)cc1 | 11.4% |  |
| CO/N=C(/C(=O)N[C@@H]1C(=O)N2C(C(=O)O)=C(Cn3nnc(C)n3)CS[C@H]12)c1csc(N)n1 | 7.44% |  |
| COc1ccc(NS(=O)(=O)c2ccc(N)cc2)nn1 | 1.94% [at 27 µM] |  |
| COc1ccc(/C=N/NC(=O)c2ccncc2)cc1OC | -7.77% |  |
| CN(C)CCOCCN(C)CCO | 15.9% |  |
| COC(/C=C(\C)CCC=C(C)C)OC | 0.397% |  |
| N#CCCOCCOCCC#N | 14.1% |  |
| Cc1cccc(NC(=S)N(C)C)c1 | -0.582% |  |
| COc1ccc(N=Nc2cc(C)c(N=Nc3ccc(S(=O)(=O)O)cc3)cc2OC)cc1 | 9.96% |  |
| O=C(O)c1ccccc1C(=O)Nc1ccc(S(=O)(=O)Nc2nccs2)cc1 | 6.33% |  |
| CC(=O)OC(C)c1ccccc1 (stereo not given) | 3.67% |  |
| Nc1ccc(S(=O)(=O)NC(=O)c2ccccc2)cc1 | 7.34% [at 27 µM] |  |
| CCOC(=O)OCC/C(SC(=O)OCC)=C(\C)N(C=O)Cc1cnc(C)nc1N | -8.97% |  |
| CCCCCCCC[Si](OCC)(OCC)OCC | 11.8% |  |
| NC(=O)NNC(N)=O | 5.84% |  |

| SMILES | activity change, negative = inhibition | outcome |
| --- | --- | --- |
| COC(OC)C(C)c1ccccc1 (stereo not given) | 19.2% |  |
| Nc1c(NC/C=C\COc2cc(CN3CCCCC3)ccn2)c(=O)c1=O | -2.85% |  |
| C=COCCOCCOC=C | 2.46% |  |
| NS(=O)(=O)c1cc2c(cc1Cl)NC(CC1CCCC1)NS2(=O)=O (stereo not given) | 11.1% [at 27 µM] |  |
| O=C(COCCOCCOCC(=O)Nc1c(I)cc(I)c(C(=O)O)c1I)Nc1c(I)cc(I)c(C(=O)O)c1I | -0.219% |  |
| O=C1CC[C@H](C(=O)N2CCCCC2)N1 | 7.77% |  |
| CN[C@@H]1[C@H](O)[C@H](NC)[C@H]2O[C@@]3(O)C(=O)C[C@@H](C)O[C@H]3O[C@@H]2[C@H]1O | 7.79% [at 27 µM] |  |
| O=[Si]=O | -8.36% |  |
| OCCCCCCCl | -9.57% [at 78.9 µM] |  |
| CC(C)CCCCCCOC(=O)C1CCCCC1C(=O)OCCCCCCC(C)C (stereo not given) | -1.2% |  |
| O=C1c2ccccc2-c2ccccc21 | -20% [at 78.9 µM] |  |
| Cc1ncc([N+](=O)[O-])n1CC(O)CCl (stereo not given) | -9.24% [at 27 µM] |  |
| O=C(O)CCNC(=O)c1ccccc1 | -5.91% |  |
| Nc1ccc(S(=O)(=O)Nc2ccccn2)cc1 | -11.2% [at 27 µM] |  |
| O=C(O)/C=C/c1ccccc1 |  | inactive |
| CCC(CO)CO | 12.7% |  |
| C[C@H](CCC(=O)NCC(=O)O)[C@H]1CC[C@H]2[C@@H]3[C@H](O)C[C@@H]4C[C@H](O)CC[C@]4(C)[C@H]3C[C@H](O)[C@]12C | 22.3% |  |
| CCCCCC1Nc2cc(C(F)(F)F)c(S(N)(=O)=O)cc2S(=O)(=O)N1 (stereo not given) | -8.19% |  |
| O=c1[nH]c(=O)c2[nH]c(=O)[nH]c2[nH]1 |  | inactive |
| CN[C@@H]1[C@@H](O)[C@@H](O[C@@H]2[C@H](O)[C@H](O[C@H]3OC(CN)=CC[C@H]3N)[C@@H](N)C[C@H]2N)OCC1(C)O (stereo not given in full) | 16.9% |  |
